Assay [1] addresses Androgen receptor (Homo sapiens) (UniProt P10275). As to the kind of experiment: ATG_AR_TRANS: Attagene TRANS-FACTORIAL HepG2 Assay for human Androgen Receptor (AR) (AID 2282973). Particulars: HepG2 Attagene TRANS-FACTORIAL AR reporter transcription. The essentials:
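Steps: transfect HepG2 with multiple GAL4-UAS reporter transcription units (TRANS format, exogenous NR-Gal4 protein); dose 24 h; isolate RNA, reverse-transcribe, PCR-amplify, FAM-label, HpaI-digest; resolve by capillary electrophoresis. Positive direction vs DMSO.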

Assay [2] has as its target human AMP-activated Protein Kinase, alpha 1 (AMPKa1), PRKAA1 (gene 5562) (UniProt Q13131). As to the kind of experiment: NVS_ENZ_hAMPKa1: NovaScreen (NVS) Enzymatic Assay for human AMP-activated Protein Kinase, alpha 1 (AMPKa1) (AID 2283130). The method, boiled down: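 Compounds were screened in duplicate at 25 uM, and those reaching ~30% inhibition were titrated up to 50 uM. The enzyme was recombinant human AMPKα1, and kinase turnover was read by fluorescence/mobility shift 1 h post-dosing as loss of signal versus DMSO.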

In assay [3] the target is human Aurora Kinase A - serine/threonine-protein Kinase 6 (AurA), AURKA (gene 6790) (UniProt O14965). As to the kind of experiment: NVS_ENZ_hAurA: NovaScreen (NVS) Enzymatic Assay for human Aurora Kinase A - serine/threonine-protein Kinase 6 (AurA) (AID 2283142). The essentials:
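Recombinant human AurA activity read by fluorescence after mobility-shift separation of product from substrate; 1 hour incubation. Chemicals first run in duplicate at 25 uM, then concentration series to 50 uM if over threshold; fitted relative to DMSO.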

For assay [4], the target named is human Fibroblast Growth Factor Receptor 1 (FGFR1), FGFR1 (gene 2260) (UniProt P11362). As to the kind of experiment: NVS_ENZ_hFGFR1: NovaScreen (NVS) Enzymatic Assay for human Fibroblast Growth Factor Receptor 1 (FGFR1) (AID 2283159).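 As to AC50: hits lower the signal so potencies describe inhibitors of the kinase.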 The method, boiled down: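 Cell-free recombinant kinase with fluorescent substrate, product separated by electrophoretic mobility shift; read 1 hour after dosing, loss of signal relative to DMSO. Initial screen in duplicate at 25 uM, actives followed in concentration series.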

Assay [5] concerns the target human IkappaB Kinase alpha (IKKa), CHUK (gene 1147) (UniProt O15111). Briefly: NVS_ENZ_hIKKa: NovaScreen (NVS) Enzymatic Assay for human IkappaB Kinase alpha (IKKa) (AID 2283167). The essentials:
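Compounds first run in duplicate at 25 uM, those meeting threshold (e.g. 30% inhibition) retested to maximum 50 uM. Enzyme activity of recombinant IKKa measured by fluorescence with electrophoretic mobility shift separation, 1 hour post-dosing, DMSO baseline.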

For assay [6], the target named is human MET Proto-Oncogene, Receptor Tyrosine Kinase (MET), MET (gene 4233) (UniProt P08581). Briefly: NVS_ENZ_hMet: NovaScreen (NVS) Enzymatic Assay for human MET Proto-Oncogene, Receptor Tyrosine Kinase (MET) (AID 2283180). The essentials:
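Hits from a 25 uM duplicate screen were retested in concentration series up to 50 uM. Enzyme activity was measured by fluorescence after electrophoretic separation of product from substrate, 1 h after compound addition, relative to DMSO.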

The target of assay [7] is human p21 Activated Kinase 4 (PAK4), PAK4 (gene 10298) (UniProt O96013). Briefly: NVS_ENZ_hPAK4: NovaScreen (NVS) Enzymatic Assay for human p21 Activated Kinase 4 (PAK4) (AID 2283189). The essentials: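 Extracted PAK4 enzyme activity read by fluorescence with mobility-shift separation 1 h after chemical addition. Duplicate single-concentration screen at 25 uM, DMSO as negative control.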

Assay [8] addresses human Phosphatase and Tensin Homolog (PTEN), PTEN (gene 5728) (UniProt P60484). As to the kind of experiment: NVS_ENZ_hPTEN: NovaScreen (NVS) Enzymatic Assay for human Phosphatase and Tensin Homolog (PTEN) (AID 2283203). The method, boiled down: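 Loss of fluorescent product signal after mobility-shift separation reports PTEN activity, recombinant human enzyme, 1 h after compound addition. Single 25 uM duplicate screen, then concentration-response on actives; DMSO baseline.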

Assay [9] addresses human Protein Tyrosine Phosphatase Receptor Type C (PTPRC), PTPRC (gene 5788) (UniProt P08575). As to the kind of experiment: NVS_ENZ_hPTPRC: NovaScreen (NVS) Enzymatic Assay for human Protein Tyrosine Phosphatase Receptor Type C (PTPRC) (AID 2283212). The essentials:
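Absorbance-based phosphatase activity of human PTPRC protein extracted from yeast was measured 1 h post-dosing. Compounds first tested at 25 uM in duplicate, then those passing threshold in singleton concentration series to 50 uM.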

Assay [10] deals with human Tyrosine Protein Kinase Receptor Tie-2 (Tie2), TEK (gene 7010) (UniProt Q02763). Briefly: NVS_ENZ_hTie2: NovaScreen (NVS) Enzymatic Assay for human Tyrosine Protein Kinase Receptor Tie-2 (Tie2) (AID 2283225). The method, boiled down: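 Substrate and product were separated by mobility shift and detected by fluorescence after a 1-hour reaction with recombinant Tie2. Chemicals passing a 25 uM single-point screen were titrated to a maximum of 50 uM. Results were normalized to DMSO baseline.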

Assay [11] addresses human Caspase 2 (CASP2), CASP2 (gene 835) (UniProt P42575). Briefly: NVS_ENZ_hCASP2: NovaScreen (NVS) Enzymatic Assay for human Caspase 2 (CASP2) (AID 2283135). The method, boiled down: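 Single-point duplicate testing at 25 uM preceded concentration series topping at 50 uM. Activity of the recombinant E. coli-derived protease was followed by fluorescent substrate cleavage 1 h post-dosing, relative to DMSO.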

For assay [12], the target named is Voltage-dependent N-type calcium channel subunit alpha-1B (Rattus norvegicus) (UniProt Q02294). Briefly: NVS_IC_rCaChN: NovaScreen (NVS) Ion Channel Assay for rat Calcium Channel, Type N (CaChN) (AID 2283317).
In assay [13] the target is human Caspase 10 (CASP10), CASP10 (gene 843) (UniProt Q92851). As to the kind of experiment: NVS_ENZ_hCASP10: NovaScreen (NVS) Enzymatic Assay for human Caspase 10 (CASP10) (AID 2283133). The essentials: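 Fluorescence-intensity enzyme read-out of E. coli-expressed CASP10 activity, 1 h after compound. Single-point duplicates at 25 uM preceded concentration-response testing (top 50 uM) of hits; inhibition expressed as signal loss versus DMSO.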

The test system of assay [14] is rat Monoamine Oxidase, MAO-A, Peripheral (MAOAP), gene 29253. Briefly: NVS_ENZ_rMAOAP: NovaScreen (NVS) Enzymatic Assay for rat Monoamine Oxidase, MAO-A, Peripheral (MAOAP) (AID 2283237). The method, boiled down: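 Scintillation counting tracked MAO-A activity in a cell-free rat liver mitochondrial membrane prep, read 1.17 hours after compound addition. Single-point duplicate testing at 25 uM preceded concentration-response follow-up; activity was fitted relative to DMSO.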

Assay [15] concerns the target rat Monoamine Oxidase, MAO-B, Central (MAOBC), Maob (gene 25750) (UniProt P19643). Briefly: NVS_ENZ_rMAOBC: NovaScreen (NVS) Enzymatic Assay for rat Monoamine Oxidase, MAO-B, Central (MAOBC) (AID 2283238). The method, boiled down:
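Actives from a duplicate 25 uM screen went on to singleton concentration-response with a 50 uM maximum. Enzyme source was rat brain tissue MAO-B, assayed cell-free. Radiolabelled product was counted by scintillation 1.17 h post-dose, with signal loss relative to DMSO.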

For assay [16], the target named is Norway rat Vesicular Monoamine Transporter (VMAT2), neurotransmitter transporter, Slc18a2 (gene 25549) (UniProt Q01827). As to the kind of experiment: NVS_TR_rVMAT2: NovaScreen (NVS) Transporter Assay for Norway rat Vesicular Monoamine Transporter (VMAT2), neurotransmitter transporter (AID 2283376).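 Also: actives lower the bound radioligand signal below the DMSO level.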 The essentials: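 Using rat forebrain membranes, specific radioligand binding to VMAT2 was measured by filtration and scintillation counting after 1 hour. Chemicals screened at 25 uM in duplicate, actives retested in concentration series, DMSO baseline.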

A short description of assay [17]: ATG_M_32_XSP2: Attagene TRANS-FACTORIAL Multi-Species (XSP2) HepG2 Assay for M19 Transcription Factor (Internal Marker) (AID 2283826). The essentials: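 Transfected HepG2 (multiplexed GAL4-UAS reporters), 24 h chemical exposure, 3 nM 6-alpha-fluorotestosterone + 1.5 nM norgestrel added. RNA → oligo(dT) RT → PCR → 6-FAM primer extension → HpaI cut → CE. Fitted upward vs DMSO.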

Inconclusive results are not listed. Calls of active or inactive are those of the source. The calls were made as follows: active = hit-call score of the fitted dose curve at least 0.9, where 1 is the maximum; inconclusive = response in the unintended direction; inactive = score below 0.9.

Chain of Androgen receptor (Homo sapiens) (P10275 whole entry, looked up, the tested form may be a part): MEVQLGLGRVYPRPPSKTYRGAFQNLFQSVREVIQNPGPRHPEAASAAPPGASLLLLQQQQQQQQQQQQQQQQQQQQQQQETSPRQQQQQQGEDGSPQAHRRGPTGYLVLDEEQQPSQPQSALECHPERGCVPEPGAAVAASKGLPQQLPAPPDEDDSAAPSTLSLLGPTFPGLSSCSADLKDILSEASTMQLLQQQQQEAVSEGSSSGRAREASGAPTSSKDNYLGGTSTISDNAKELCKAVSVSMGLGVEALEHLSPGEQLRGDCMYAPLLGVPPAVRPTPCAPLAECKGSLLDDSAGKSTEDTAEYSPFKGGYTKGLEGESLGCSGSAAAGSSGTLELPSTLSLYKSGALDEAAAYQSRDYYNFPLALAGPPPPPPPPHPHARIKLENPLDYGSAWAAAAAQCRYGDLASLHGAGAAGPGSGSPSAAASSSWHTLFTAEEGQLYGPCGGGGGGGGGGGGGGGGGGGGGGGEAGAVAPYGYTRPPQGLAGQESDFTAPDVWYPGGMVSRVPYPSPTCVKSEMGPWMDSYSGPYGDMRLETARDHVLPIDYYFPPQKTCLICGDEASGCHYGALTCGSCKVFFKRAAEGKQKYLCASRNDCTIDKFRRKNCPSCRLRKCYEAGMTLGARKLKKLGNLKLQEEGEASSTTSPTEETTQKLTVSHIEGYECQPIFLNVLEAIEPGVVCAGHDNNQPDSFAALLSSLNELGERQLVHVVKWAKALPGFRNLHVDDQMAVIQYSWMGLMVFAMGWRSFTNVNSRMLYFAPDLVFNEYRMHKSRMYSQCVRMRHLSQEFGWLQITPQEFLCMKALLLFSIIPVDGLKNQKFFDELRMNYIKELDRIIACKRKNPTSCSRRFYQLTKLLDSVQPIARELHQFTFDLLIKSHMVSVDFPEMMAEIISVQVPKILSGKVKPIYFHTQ
Chain of human Fibroblast Growth Factor Receptor 1 (FGFR1), FGFR1 (gene 2260) (P11362 whole entry, looked up): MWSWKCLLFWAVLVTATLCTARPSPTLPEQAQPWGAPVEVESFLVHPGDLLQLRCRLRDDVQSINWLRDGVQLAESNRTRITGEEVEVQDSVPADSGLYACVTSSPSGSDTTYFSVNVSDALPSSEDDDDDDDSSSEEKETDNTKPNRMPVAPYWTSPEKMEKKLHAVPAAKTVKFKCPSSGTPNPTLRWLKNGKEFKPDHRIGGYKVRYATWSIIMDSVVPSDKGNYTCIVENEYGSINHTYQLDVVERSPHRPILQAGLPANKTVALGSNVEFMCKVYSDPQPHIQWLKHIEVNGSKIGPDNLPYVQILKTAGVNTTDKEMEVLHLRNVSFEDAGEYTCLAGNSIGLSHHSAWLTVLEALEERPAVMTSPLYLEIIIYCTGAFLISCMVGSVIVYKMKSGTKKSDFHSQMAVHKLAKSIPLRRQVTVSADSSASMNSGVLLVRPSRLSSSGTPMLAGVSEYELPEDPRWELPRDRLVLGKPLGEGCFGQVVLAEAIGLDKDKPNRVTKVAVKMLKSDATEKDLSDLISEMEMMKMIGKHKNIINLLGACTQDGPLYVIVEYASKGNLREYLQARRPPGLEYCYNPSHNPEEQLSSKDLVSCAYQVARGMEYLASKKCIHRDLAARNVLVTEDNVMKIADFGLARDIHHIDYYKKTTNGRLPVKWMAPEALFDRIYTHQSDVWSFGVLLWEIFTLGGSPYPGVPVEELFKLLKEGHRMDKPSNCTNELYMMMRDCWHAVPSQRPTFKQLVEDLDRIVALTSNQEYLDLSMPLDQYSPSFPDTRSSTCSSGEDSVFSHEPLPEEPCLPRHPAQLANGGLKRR
Chain of Norway rat Vesicular Monoamine Transporter (VMAT2), neurotransmitter transporter, Slc18a2 (gene 25549) (Q01827 whole entry, looked up): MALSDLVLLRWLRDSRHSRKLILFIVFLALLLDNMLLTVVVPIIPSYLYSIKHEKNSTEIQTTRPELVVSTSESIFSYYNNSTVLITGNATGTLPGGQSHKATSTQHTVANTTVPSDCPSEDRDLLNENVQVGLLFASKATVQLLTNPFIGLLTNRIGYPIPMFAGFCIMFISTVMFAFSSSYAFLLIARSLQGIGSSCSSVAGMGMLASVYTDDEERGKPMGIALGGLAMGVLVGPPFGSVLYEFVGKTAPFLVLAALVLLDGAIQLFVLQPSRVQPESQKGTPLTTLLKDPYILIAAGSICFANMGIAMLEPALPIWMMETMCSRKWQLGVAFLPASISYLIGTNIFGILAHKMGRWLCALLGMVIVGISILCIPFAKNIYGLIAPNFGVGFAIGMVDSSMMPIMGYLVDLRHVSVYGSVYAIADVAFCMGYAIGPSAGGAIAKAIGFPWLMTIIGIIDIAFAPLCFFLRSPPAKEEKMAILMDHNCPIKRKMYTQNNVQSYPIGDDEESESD
Chain of human Protein Tyrosine Phosphatase Receptor Type C (PTPRC), PTPRC (gene 5788) (P08575 whole entry, looked up): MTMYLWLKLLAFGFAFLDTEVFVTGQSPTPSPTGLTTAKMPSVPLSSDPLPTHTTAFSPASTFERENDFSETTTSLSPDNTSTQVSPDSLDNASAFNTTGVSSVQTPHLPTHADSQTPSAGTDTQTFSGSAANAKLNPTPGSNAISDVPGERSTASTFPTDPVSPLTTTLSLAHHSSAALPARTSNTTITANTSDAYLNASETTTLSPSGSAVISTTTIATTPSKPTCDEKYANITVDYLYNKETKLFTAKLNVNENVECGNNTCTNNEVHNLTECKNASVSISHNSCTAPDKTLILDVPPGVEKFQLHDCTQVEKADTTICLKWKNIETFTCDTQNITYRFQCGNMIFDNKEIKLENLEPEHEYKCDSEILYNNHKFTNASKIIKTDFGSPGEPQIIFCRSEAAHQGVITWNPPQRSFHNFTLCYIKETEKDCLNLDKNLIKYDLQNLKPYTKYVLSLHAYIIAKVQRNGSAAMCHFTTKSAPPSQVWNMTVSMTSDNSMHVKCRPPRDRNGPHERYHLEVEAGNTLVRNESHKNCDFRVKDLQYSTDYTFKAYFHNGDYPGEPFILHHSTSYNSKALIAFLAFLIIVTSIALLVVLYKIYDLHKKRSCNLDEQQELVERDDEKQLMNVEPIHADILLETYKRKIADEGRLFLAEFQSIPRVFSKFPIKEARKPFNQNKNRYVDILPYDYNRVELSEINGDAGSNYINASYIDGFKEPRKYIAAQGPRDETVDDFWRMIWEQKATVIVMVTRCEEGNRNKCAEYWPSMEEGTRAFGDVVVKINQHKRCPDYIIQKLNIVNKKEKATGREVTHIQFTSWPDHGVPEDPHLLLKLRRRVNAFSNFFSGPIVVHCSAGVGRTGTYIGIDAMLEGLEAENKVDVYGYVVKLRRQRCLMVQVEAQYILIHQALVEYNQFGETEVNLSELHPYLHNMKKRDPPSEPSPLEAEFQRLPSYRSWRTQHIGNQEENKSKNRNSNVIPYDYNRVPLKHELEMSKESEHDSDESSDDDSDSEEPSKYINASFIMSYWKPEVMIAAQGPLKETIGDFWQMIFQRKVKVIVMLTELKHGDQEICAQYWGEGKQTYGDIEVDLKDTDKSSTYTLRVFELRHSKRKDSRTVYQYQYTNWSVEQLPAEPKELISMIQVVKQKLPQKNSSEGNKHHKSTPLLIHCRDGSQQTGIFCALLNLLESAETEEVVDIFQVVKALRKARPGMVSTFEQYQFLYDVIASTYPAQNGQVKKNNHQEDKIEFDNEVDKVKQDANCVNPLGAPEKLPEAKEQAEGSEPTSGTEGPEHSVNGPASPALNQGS
Chain of human Tyrosine Protein Kinase Receptor Tie-2 (Tie2), TEK (gene 7010) (Q02763 whole entry, looked up): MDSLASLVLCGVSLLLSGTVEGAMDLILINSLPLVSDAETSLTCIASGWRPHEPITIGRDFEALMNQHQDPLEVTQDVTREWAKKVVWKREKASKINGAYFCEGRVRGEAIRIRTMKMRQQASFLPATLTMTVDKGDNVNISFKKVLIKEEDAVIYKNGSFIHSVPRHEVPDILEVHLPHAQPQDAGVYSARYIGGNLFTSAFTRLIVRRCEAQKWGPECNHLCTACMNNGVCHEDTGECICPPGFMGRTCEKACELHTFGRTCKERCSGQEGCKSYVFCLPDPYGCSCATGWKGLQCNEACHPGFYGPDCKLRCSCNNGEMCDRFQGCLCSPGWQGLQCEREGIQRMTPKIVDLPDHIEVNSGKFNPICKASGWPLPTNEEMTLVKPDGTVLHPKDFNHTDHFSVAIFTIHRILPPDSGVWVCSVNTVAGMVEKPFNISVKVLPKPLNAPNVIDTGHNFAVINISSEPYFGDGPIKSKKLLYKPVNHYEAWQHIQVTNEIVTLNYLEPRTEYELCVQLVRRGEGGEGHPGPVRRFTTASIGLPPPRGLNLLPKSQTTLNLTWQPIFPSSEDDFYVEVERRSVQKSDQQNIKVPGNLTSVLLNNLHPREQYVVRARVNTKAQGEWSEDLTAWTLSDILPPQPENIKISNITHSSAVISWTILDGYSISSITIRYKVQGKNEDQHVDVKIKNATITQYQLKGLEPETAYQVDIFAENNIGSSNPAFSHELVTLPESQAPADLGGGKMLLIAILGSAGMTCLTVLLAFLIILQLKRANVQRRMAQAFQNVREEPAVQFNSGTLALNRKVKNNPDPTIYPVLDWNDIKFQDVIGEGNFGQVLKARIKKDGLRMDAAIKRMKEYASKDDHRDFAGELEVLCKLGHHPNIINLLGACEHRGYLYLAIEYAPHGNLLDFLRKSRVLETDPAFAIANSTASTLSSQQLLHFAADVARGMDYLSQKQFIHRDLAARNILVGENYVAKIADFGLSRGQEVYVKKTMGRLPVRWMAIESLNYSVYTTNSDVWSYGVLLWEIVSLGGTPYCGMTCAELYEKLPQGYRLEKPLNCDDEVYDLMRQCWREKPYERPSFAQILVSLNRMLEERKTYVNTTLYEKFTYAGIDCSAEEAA
Chain of human Aurora Kinase A - serine/threonine-protein Kinase 6 (AurA), AURKA (gene 6790) (O14965 whole entry, looked up): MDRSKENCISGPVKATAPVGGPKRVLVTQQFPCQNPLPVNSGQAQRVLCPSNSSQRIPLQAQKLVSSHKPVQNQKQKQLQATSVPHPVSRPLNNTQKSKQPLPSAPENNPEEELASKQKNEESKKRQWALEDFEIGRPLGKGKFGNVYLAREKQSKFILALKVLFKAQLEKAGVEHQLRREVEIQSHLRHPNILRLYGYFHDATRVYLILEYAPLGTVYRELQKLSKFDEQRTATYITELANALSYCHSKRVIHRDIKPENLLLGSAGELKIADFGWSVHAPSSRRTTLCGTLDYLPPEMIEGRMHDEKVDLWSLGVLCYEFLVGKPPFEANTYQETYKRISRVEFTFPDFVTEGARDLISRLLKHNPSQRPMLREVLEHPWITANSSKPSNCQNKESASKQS

In general, AC50 refers to the midpoint of the concentration-response curve, whichever way the signal moves. For the compound `CCCCCCCCCCCCc1ccccc1S(=O)(=O)O`, the call in [1] was inactive. For the same compound, the AC50 in assay [2] was 11.3 µM (active); in [3], 9.88 µM (active); in assay [4], 9.42 µM (active); in assay [5] it was 31.7 µM (active); in assay [6] it was 26.2 µM (active); in [7], 18.1 µM (active). Moreover, the results for the AC50 in [8], in assay [9] and in assay [10] were 13.5 µM (active), 5.18 µM (active) and 9.14 µM (active), respectively.

For the compound `O=C(O)Cn1c(=O)n(Cc2ccc(Br)cc2F)c(=O)c2ccc(Cl)cc21`, the call in [1], in assay [11], in assay [4], in assay [9] and in assay [12] was inactive.

Take `COc1ccc2c(c1)c(CC(=O)O)c(C)n2C(=O)c1ccc(Cl)cc1`: the compound was classed as inactive in assay [1] and in assay [13].

Turning to `Oc1ccc2c(c1)-c1ccccc1C2`, the outcome in assay [1], in assay [16] and in assay [17] was inactive. Further, the AC50 in assay [4] is 32.7 µM (active); in assay [14] it was 4.45 µM (active); in assay [15], 19.6 µM (active).

As to `NC(=NCCCCCCN=C(N)/N=C(\N)Nc1ccc(Cl)cc1)/N=C(\N)Nc1ccc(Cl)cc1`, the compound was called inactive in assay [1], in assay [10] and in [16]. Further, the AC50 in assay [4] was 11.8 µM (active).

Values taken from PubChem BioAssay (EPA / NIEHS).
